Laboratory results taken from PubChem BioAssay AID1347423 (Functional Genomics Laboratory (NCATS/FGL), 2020).
Hit rate of the full screen: of about 52,000 sequences, about 210 (0.4%) were called active. The full list was thinned out, with actives kept by preference. A number with no mark means an inactive call.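 How the source made its calls: active means gene whose silencing raises cell survival under the drug, median off-target-corrected z-score across its silencing RNAs 2 or more; inactive means the rest.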

Assay: Resistance to Poly (ADP-Ribose) Polymerase inhibitor: Gene Identification via Genome-wide siRNA Screen
Details: mouse BRCA2 R2336H ES cells, olaparib, CellTiter-Glo viability; hits give high values
How it was run: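 Genome-wide siRNA screen (3 siRNAs/gene, 20 nM) in mouse ES cells carrying hypomorphic BRCA2 R2336H; olaparib 500 nM added 48 h post-transfection, CellTiter-Glo viability 72 h later. Normalized to plate-median negative control; MAD z-scores, gene median, seed-adjusted.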
GGAAAUUUUGGAGAUGAUATT against 5730444A13Rik showed a z-score of -0.496.
For “GCCGAAUCCGAACAAAACCTT against Tat”, the z-score was 1.35 (active).
Work on CCUUAUUGGGUCAUAAGCATT against 2210403B10Rik yielded a z-score of 0.798.
For CCAUCUAUGAUCCCAGAGCTT against Fbxw9, the z-score was 0.241.
Work on “GCAAUCAUUAAGCAGAUCATT against Prkce” yielded a z-score of -2.49.
For GGUGCCUAAUGGAUAAGAATT against Thrap2, the z-score was 0.923.
Work on GCCUCAAAACUUCUUGUUCTT against Mxd3 yielded a z-score of 0.892.
For GAAGAUCCACUUCAUCGCCTT against Psmb10, the z-score was -1.82.
Sequence CCGGGUGCUGUUCUAUAAGTT against Pecam1 has a z-score of 0.0651.
Work on CCAGCACUCAAUCCUGUAATT against Olfr305 yielded a z-score of -1.73.
GGACUGUCAGUACUGUCAATT against E030025L21Rik showed a z-score of -0.201.
With GGCAUUUGAAGAUGUUUCUTT against Hmgb3 the z-score was 1.56 (active).
GGAUUCUGCCUGAUCAAUGTT against 1110008F13Rik gave a z-score of -1.08.
CGCAGACAGUUUGAGGCUGTT against 1700034P14Rik showed a z-score of -0.696.
With “GGUCAUUGGUCGCUGGUCATT against Gzmm” the z-score was 1.22.
Sequence GGAGGAUACCUUCUUCUACTT against Mta3 has a z-score of 0.46.
In the case of CGUAUCAAACAGGAAAUGGTT against Arid5b, the z-score was 1.02.
With CCCUACCUUGAACGAGUACTT against Apoa1 the z-score was 0.773 (active).
For GGAACACCGAACAUAAAUATT against Gm610, the z-score was -0.526.
GGACUUGGAAGUAAUUUUCTT against C230071H18Rik showed a z-score of 2.75.
CCACAAAGAAUGCAUUACUTT against BC022146 showed a z-score of -1.42.
In the case of GGCUACGAAACCAGAAGAUTT against Shd, the z-score was 0.117.
Sequence CGUUGAUUUCCAAAGCUGUTT against Kcnc2 has a z-score of 0.168.
Sequence “GGAAGAGAGAUGGAAAAAATT against Gcnt1” has a z-score of -0.555.
In the case of GGAAGAGAUGGAAUUAUUGTT against Sh3bp5, the z-score was -0.737.
With GGCUUAUGUCCCAAAGCUATT against Nexn the z-score was 1.35.
In the case of GCUGAAAUCAGAAGCUAACTT against Casc3, the z-score was 0.845.
In the case of “CAAUAACAGCGAAACAUCCTT against Scn4b”, the z-score was 2.18.
In the case of GGAUUUCGACAAUAUGAAGTT against Chrnb2, the z-score was 2.24 (active).
In the case of GGAAUUUUUGGACAAAGUATT against Grid2, the z-score was -3.07 (active).
“GGGAGAUCUUUAAGAGAAATT against Tcfap2a” showed a z-score of -0.65.
In the case of GGCUAAUGUGCUCUCUCAUTT against Olfr644, the z-score was 1.28.
For GCGAUUAAUGGCAUAGUUUTT against Sara1, the z-score was -1.04.
In the case of GGGCUACAGCAUGUAUGAGTT against BC057627, the z-score was 2.38 (active).
With CCUUAUUUUACGGAACUGCTT against Olfr1018 the z-score was 0.819.
CCUCGUUCCUAUCAUUAACTT against Sdccag8 showed a z-score of 0.858.
Work on “CCUGCCUUUUCCUAAUGAATT against Ovca2” yielded a z-score of 0.573.
In the case of “GCAAAAAUUAUGCAGAGCATT against Olfr1443”, the z-score was 2.55.
“GGGUUCCUCCUUUCACAGATT against Ppia” gave a z-score of -0.754.
Work on GUGAUGACUGAGCUUCUAATT against Olfr1446 yielded a z-score of -1.51.
With GCAAGUAUACACCUCUCAATT against Slc6a12 the z-score was 2.24 (active).
In the case of GGAUGCUACGUUCUGCUAGTT against Bcat2, the z-score was -0.76.
CCGUAUCCGGCAUUGGAUUTT against Mrps16 showed a z-score of 0.345.
For CCAGAAACAUACGAAGAUUTT against Khdrbs1, the z-score was 2.31 (active).
In the case of CGAAGGGACCGAAGAAUCCTT against 5730538E15Rik, the z-score was -0.602.
Work on GCUUGUCUCACACAGCUCUTT against Olfr401 yielded a z-score of -0.379.
In the case of “GCAUUGGCUGUACUACUAUTT against Psg18”, the z-score was -0.196.
CCCAUUAUUGGCACUACAATT against LOC434285 gave a z-score of -0.98.
In the case of GCCUCUUUGAUAGCAAAAGTT against Cct6a, the z-score was 0.0125.
In the case of GGUCAUGGUCUGAGAUUCUTT against Txnl4, the z-score was 0.353.
For CCCACAGGGAUUUAUUUAUTT against Slc37a1, the z-score was 1.36 (active).
In the case of CCAUUGCCAACAACUAGAUTT against Ela3b, the z-score was 2.87 (active).
GCAUGCAUGAUGGAUCUUCTT against Gabrb1 gave a z-score of -2.
In the case of GCUGAGGGUUGAUUAGUGGTT against H2-Bl, the z-score was -1.2.
Work on “CCAACUUUCUCUUAGGAAATT against Gm580” yielded a z-score of 0.9.
In the case of GGAAGAAAACAUGGAAGAATT against Usp47, the z-score was 3.28 (active).
For GCAACAGGUUAGCGAAACCTT against Bid3, the z-score was 0.43 (active).
For GGAUCUGAAGGAAUACUUUTT against 2400010G15Rik, the z-score was 2.14 (active).
In the case of GCUUGACCCUACACUACAGTT against Olfr1121, the z-score was 1.25.
In the case of CCUGGAAAGACUCUCGGAGTT against Cln2, the z-score was -0.492.
Sequence “GCUACGCUAUCCAAAUUCUTT against AF529169” has a z-score of -0.118.
With GGGUUAUGUCUGUGGAGCUTT against Bcl2l2 the z-score was 1.54 (active).
CCUGAUAUAUGACUUUGGCTT against Ntf5 gave a z-score of -0.0586.
In the case of CCUGAAUUACCUCAUAUAUTT against Stat5b, the z-score was 0.922.
In the case of GGCUUGGAAGGAUUAGAAGTT against 4930418G15Rik, the z-score was -0.344.
GCUCUGCUAGUCAACUGCATT against Nrip2 showed a z-score of 0.681.
“GCACCCGGCACUAGAAAAATT against Shoc2” gave a z-score of 0.638.
With “CGGCCUGUUAUAAACCUGCTT against 4933409K07Rik” the z-score was -0.131.
